Assay results as given in PubChem BioAssay AID1468 (National Center for Advancing Translational Sciences (NCATS), 2008).
Screen size: about 280,000 compounds; about 1,100 (0.39%) were called active. Roughly 7% stayed inconclusive and do not appear here. The call rests on the fitted dose curve; in most records, active means well fitted inhibition curve with a large enough effect; inconclusive means small, poorly fitted or top-dose-only effect, or effect the other way; inactive means flat fitted curve, though single readings scatter. Shown is part of a subset that was picked to be rich in actives. A call without a number means that no potency is given here.
Further: nearly all actives have a fitted effect of over 55% in size.
Potency means the concentration at half of the fitted maximal effect.

The compounds below were run against Microtubule-associated protein tau (Homo sapiens) (UniProt P10636) (assay: qHTS for Inhibitors of Tau Fibril Formation, Fluorescence Polarization). Conditions: K18 P301L tau heparin fibrillization, Alexa594 FP, 6 h; series mostly up to 57.7 µM.
Chain of Microtubule-associated protein tau (Homo sapiens) (P10636 561-689 P618L limits assumed): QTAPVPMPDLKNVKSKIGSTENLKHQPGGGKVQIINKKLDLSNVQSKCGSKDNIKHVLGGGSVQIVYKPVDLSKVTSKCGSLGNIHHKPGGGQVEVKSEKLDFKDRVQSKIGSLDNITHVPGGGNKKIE
Summary of the method: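 Read-out: fluorescence polarization of Alexa 594-labeled tau (0.24 uM), 555 nm excitation, 632 nm emission. Mixtures held 15 uM unlabeled K18 P301L, compound and 20 uM heparin, pH 7 acetate buffer, incubated 6 hr at 37 C.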
With `Cc1ccc(CNS(=O)(=O)c2ccc(C(=O)N(C)C)s2)cc1` the Potency was “inactive”. For `O=C1CCCC2=C1C(c1ccccc1)n1c(s/c(=C/c3cccc(F)c3)c1=O)=N2` (stereo unspecified), the Potency was “inactive”. With `Cc1ccc2sc(N(Cc3cccnc3)C(=O)C3COc4ccccc4O3)nc2c1C` (stereo unspecified) the Potency was “inactive”. With `COc1ccc(N2CCN(C(=O)C3CCCN(C(=O)c4cc5sccc5n4C)C3)CC2)cc1` (stereo unspecified) the Potency was “inactive”. In the case of `CCc1cccc(NC(=O)CSc2nccn2C)c1`, the Potency is reported as “inactive”. `CCOc1ccc(CNC(=O)Cn2cc3c(n2)-c2c(oc(C(=O)N4CCCC4)c2C)CC3)cc1` was tested, and the Potency was “inactive”. For `Oc1cc(O)c2c(c1)OC(c1ccc(O)c(O)c1)C(O)C2` (stereo unspecified), the Potency was 14.1 µM (active). For `O=S(=O)(c1ccccc1)c1nc(-c2ccc(Cl)cc2Cl)oc1N1CCCCC1`, the Potency was “inactive”. In the case of `CCOC(=O)N1CCc2c(sc(NCc3cccc(F)c3)c2C(=O)Nc2ccccc2OCC)C1`, the Potency is reported as “inactive”. `CC(C)c1ccc(NS(=O)(=O)c2ccc3[nH]cc(C(=O)NC4CCCC4)c(=O)c3c2)cc1` was tested, and the Potency was 11.2 µM (active). In the case of `Cc1ccc2nc(N3CCN(c4cccc(Cl)c4)CC3)c3nnnn3c2c1`, the Potency is reported as “inactive”. For `O=C1C(Cl)=C(N2CCOCC2)C(=O)N1c1ccccc1`, the Potency was 28.2 µM (active). With `O=C(CCN1C(=O)/C(=C/c2cccs2)SC1=S)NNC(=O)c1cccc(O)c1` the Potency was 35.5 µM (active). In the case of `COc1ccccc1N1CCN(C2C(=O)c3ccccc3N2C(C)=O)CC1` (stereo unspecified), the Potency is reported as “inactive”. For `CCc1ccc(CN(Cc2ccco2)C(=O)COc2ccc(Cl)c(C)c2)cc1`, the Potency was “inactive”. With `C(=N\N1CCN(c2ccccn2)CC1)/C1=C(N2CCOCC2)C(=C/c2ccccc2)/CC1` the Potency was “inactive”. In the case of `CCOC(=O)N1CCc2c(sc3c2c(=O)n(-c2ccc(CC)cc2)c(=O)n3C)C1`, the Potency is reported as “inactive”. In the case of `O=C(CCCN1C(=O)/C(=C/c2ccccc2)SC1=S)Nc1ccc(O)cc1`, the Potency is reported as “inactive”. In the case of `CCN(CC)CCNC(=O)c1cc2c(=O)oc3ccc(C)cc3c2s1`, the Potency is reported as “inactive”. For `CCOc1ccc(Nc2ncnc3scc(-c4ccc(OC)cc4)c23)cc1`, the Potency was “inactive”. `CCC(=O)N1CCc2cc(CNC(=O)Nc3ccccc3Cl)ccc21` was tested, and the Potency was “inactive”. With `CNc1nc(-c2ccccc2OC)nc2ccccc12` the Potency was “inactive”. With `Cc1cc(C)cc(NS(=O)(=O)c2ccc3[nH]cc(C(=O)N4CCCCC4)c(=O)c3c2)c1` the Potency was “inactive”. For `CCc1ccc(NC(=O)CN2CCSc3ccc(S(=O)(=O)N4CCCC4)cc32)cc1`, the Potency was “inactive”. In the case of `COc1ccc(-c2noc(-c3ccc(N4CCN(c5ccccc5)CC4)c([N+](=O)[O-])c3)n2)cc1OC`, the Potency is reported as “inactive”. For `Cc1cc(C)c2oc(C(=O)Nc3ccc(S(=O)(=O)N(C)c4ccccc4)cc3)cc(=O)c2c1`, the Potency was “inactive”. In the case of `Cc1ccc(C)c(N2CCN(c3ccc4cc(S(=O)(=O)N5CCC(C)CC5)ccc4n3)CC2)c1`, the Potency is reported as “inactive”. `O=C(O)c1ccc(NC(=O)c2cn(-c3ccccc3)nc2-c2ccc(Cl)cc2)cc1` was tested, and the Potency was “inactive”. In the case of `COc1ccc(N2CCN(c3nc(-c4ccccc4F)nc4ccccc34)CC2)cc1`, the Potency is reported as “inactive”. In the case of `COc1ccc(-c2cn3c(C)c(C(=O)Nc4cc(C)cc(C)c4)sc3n2)cc1`, the Potency is reported as “inactive”. With `COc1ccccc1CNC(=O)NCc1noc2ccc(C)cc12` the Potency was “inactive”. `COc1ccc(N(C(=O)c2cccnc2)S(=O)(=O)c2ccc3c(c2)n(C)c(=O)n3C)cc1` was tested, and the Potency was “inactive”. `O=c1[nH]c(=O)c2nc3ccccc3nc2[nH]1` was tested, and the Potency was “inactive”. With `Cc1ccc(-c2nnc(-c3ccc(NC(=O)c4cccs4)cc3)o2)cc1` the Potency was “inactive”. `CCNS(=O)(=O)c1ccc(NC(=O)Nc2cccc(C(F)(F)F)c2)cc1` was tested, and the Potency was 25.1 µM (active). In the case of `Cc1cccc(N2CCN(C(=O)c3cnc(N4CCCC4)nc3C)CC2)c1C`, the Potency is reported as “inactive”. `O=C(CCC(=O)N1CC2CCCN2c2ccccc21)NCc1ccccc1Cl` (stereo unspecified) was tested, and the Potency was “inactive”. With `Cc1cc(NC(=O)Nc2ccc(Cl)cc2)n(-c2ccccc2)n1` the Potency was “inactive”. For `COc1ccc(/C=C2\SC(=S)N(CC(=O)NNC(=O)c3ccncc3)C2=O)cc1`, the Potency was “inactive”. In the case of `O=C(Nc1cccc(NC(=O)c2ccc(Br)cc2)c1)c1ccccc1`, the Potency is reported as “inactive”. `CCN(CC)c1ccc2oc(=O)c(C)nc2c1` was tested, and the Potency was 12.6 µM (active). For `COc1ccc(-c2nn(-c3ccccc3)cc2/C=C\C(=O)Nc2ccc(C(=O)O)cc2)cc1`, the Potency was “inactive”. With `O=C(Nc1ccccc1)Nc1ccccc1C(=O)NCc1ccco1` the Potency was “inactive”. With `Cc1cccc(NC(=O)CSc2nc3c([nH]c4ccccc43)c(=O)n2-c2cc(C)cc(C)c2)c1` the Potency was “inactive”. In the case of `FC(F)(F)c1cc(Nc2nc3ccccc3c3nncn23)ccc1Cl`, the Potency is reported as 10 µM (active). In the case of `COc1cccc(NC(=O)NCc2ccc(F)cc2)c1`, the Potency is reported as “inactive”. For `O=C(COC(=O)c1ccccc1)Nc1cccc(S(=O)(=O)N2CCOCC2)c1`, the Potency was “inactive”. For `COc1ccc(C(=O)Nc2ccccc2C(=O)N/N=C/c2ccc(O)c(OC)c2)cc1`, the Potency was “inactive”. With `Cc1cccc(NC(=O)Cn2nc(-c3ccc(Cl)cc3)c3ccccc3c2=O)c1` the Potency was “inactive”. With `CC(=O)Nc1ccc2nc(SCCOc3cc(C)cc(C)c3)sc2c1` the Potency was 12.6 µM (active). `Cc1ccc(Cn2c(C)c3cnn(CC(=O)NCc4ccccc4)c(=O)c3c2C)cc1` was tested, and the Potency was “inactive”. `COC(=O)c1ccccc1NC(=O)c1ccc2c(=O)n3c(nc2c1)CCCCC3` was tested, and the Potency was “inactive”. In the case of `Cc1ccc(N(CC(=O)NCC(C)c2ccccc2)S(=O)(=O)N(C)C)cc1` (stereo unspecified), the Potency is reported as “inactive”. `CC(C)(C)OC(=O)N1CCC(c2c(C(=O)Nc3ccc4c(c3)OCO4)cnn2-c2ccccc2)CC1` was tested, and the Potency was “inactive”. For `CCCOc1ccc(NC(=O)CC2C(=O)N(c3ccccc3)C(=O)N2Cc2ccco2)cc1` (stereo unspecified), the Potency was “inactive”. For `c1ccc2c(NCC3CCCO3)nc(-c3ccncc3)nc2c1` (stereo unspecified), the Potency was “inactive”. In the case of `COc1ccc(OC)c(C2C3=C(N=c4s/c(=C\c5cccc(O)c5)c(=O)n42)c2ccccc2CC3)c1` (stereo unspecified), the Potency is reported as 22.4 µM (active). `Cc1cc(NC(=O)Nc2ccccc2)n(-c2ccccc2)n1` was tested, and the Potency was “inactive”. For `COc1ccc(-n2c(SCC(N)=O)nc3c(oc4ccccc43)c2=O)cc1`, the Potency was “inactive”. In the case of `Cc1cc(C)c(NC(=O)CCc2c(C)nc3c(c(C)nn3C(C)(C)C)c2C)c(C)c1`, the Potency is reported as “inactive”. With `Cc1cccc(CC(=O)N2CC(=O)Nc3ccc(F)cc3C2c2ccccc2)c1` (stereo unspecified) the Potency was “inactive”.
